Our source for the outcome and AC50 values is PubChem BioAssay (EPA / NIEHS).

Records with an inconclusive call do not appear. Activity calls are given as the source filed them. Rule for the calls: active = hit-call score of the fitted dose curve at least 0.9, where 1 is the maximum; inconclusive = response in the unintended direction; inactive = score below 0.9.

Chain of human Protein Tyrosine Phosphatase Non-receptor Type 6 (PTPN6), PTPN6 (gene 5777) (P29350 whole entry, looked up): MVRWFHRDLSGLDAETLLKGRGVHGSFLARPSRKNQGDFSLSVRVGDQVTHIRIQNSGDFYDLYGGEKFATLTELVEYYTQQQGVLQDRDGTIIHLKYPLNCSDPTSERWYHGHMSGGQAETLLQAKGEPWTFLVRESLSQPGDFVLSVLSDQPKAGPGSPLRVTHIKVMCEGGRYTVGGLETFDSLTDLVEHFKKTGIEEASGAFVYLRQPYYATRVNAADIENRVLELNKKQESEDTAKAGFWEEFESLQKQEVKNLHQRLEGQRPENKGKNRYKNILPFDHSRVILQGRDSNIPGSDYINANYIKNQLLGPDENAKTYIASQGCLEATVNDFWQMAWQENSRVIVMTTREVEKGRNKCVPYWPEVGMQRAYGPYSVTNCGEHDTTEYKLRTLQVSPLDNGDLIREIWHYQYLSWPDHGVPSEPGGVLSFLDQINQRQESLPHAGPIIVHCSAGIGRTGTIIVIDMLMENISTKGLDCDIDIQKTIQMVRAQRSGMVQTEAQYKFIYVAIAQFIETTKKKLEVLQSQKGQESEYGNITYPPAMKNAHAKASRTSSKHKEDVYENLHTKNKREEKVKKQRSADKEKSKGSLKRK
Chain of human Sirtuin 1 (SIRT1), SIRT1 (gene 23411) (Q96EB6 whole entry, looked up): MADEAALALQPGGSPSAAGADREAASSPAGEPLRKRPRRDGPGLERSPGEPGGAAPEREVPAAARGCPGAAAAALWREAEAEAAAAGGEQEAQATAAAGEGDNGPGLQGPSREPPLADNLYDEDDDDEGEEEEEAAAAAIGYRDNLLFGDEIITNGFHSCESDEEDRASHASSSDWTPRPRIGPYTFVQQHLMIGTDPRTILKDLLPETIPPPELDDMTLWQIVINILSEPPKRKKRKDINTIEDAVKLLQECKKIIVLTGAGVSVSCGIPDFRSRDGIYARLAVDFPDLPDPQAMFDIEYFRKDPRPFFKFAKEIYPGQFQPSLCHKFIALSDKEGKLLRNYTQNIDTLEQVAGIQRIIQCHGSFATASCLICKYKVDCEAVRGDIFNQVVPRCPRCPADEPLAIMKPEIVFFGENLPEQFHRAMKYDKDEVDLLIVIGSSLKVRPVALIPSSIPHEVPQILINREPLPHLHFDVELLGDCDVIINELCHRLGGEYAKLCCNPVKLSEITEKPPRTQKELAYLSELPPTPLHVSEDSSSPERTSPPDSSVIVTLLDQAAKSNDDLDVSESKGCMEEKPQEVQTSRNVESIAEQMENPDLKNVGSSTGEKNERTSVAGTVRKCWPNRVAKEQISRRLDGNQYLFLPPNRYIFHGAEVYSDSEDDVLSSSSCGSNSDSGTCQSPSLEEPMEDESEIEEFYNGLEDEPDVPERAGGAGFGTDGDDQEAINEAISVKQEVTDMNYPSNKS
Chain of human Protein Tyrosine Phosphatase Receptor Type C (PTPRC), PTPRC (gene 5788) (P08575 whole entry, looked up): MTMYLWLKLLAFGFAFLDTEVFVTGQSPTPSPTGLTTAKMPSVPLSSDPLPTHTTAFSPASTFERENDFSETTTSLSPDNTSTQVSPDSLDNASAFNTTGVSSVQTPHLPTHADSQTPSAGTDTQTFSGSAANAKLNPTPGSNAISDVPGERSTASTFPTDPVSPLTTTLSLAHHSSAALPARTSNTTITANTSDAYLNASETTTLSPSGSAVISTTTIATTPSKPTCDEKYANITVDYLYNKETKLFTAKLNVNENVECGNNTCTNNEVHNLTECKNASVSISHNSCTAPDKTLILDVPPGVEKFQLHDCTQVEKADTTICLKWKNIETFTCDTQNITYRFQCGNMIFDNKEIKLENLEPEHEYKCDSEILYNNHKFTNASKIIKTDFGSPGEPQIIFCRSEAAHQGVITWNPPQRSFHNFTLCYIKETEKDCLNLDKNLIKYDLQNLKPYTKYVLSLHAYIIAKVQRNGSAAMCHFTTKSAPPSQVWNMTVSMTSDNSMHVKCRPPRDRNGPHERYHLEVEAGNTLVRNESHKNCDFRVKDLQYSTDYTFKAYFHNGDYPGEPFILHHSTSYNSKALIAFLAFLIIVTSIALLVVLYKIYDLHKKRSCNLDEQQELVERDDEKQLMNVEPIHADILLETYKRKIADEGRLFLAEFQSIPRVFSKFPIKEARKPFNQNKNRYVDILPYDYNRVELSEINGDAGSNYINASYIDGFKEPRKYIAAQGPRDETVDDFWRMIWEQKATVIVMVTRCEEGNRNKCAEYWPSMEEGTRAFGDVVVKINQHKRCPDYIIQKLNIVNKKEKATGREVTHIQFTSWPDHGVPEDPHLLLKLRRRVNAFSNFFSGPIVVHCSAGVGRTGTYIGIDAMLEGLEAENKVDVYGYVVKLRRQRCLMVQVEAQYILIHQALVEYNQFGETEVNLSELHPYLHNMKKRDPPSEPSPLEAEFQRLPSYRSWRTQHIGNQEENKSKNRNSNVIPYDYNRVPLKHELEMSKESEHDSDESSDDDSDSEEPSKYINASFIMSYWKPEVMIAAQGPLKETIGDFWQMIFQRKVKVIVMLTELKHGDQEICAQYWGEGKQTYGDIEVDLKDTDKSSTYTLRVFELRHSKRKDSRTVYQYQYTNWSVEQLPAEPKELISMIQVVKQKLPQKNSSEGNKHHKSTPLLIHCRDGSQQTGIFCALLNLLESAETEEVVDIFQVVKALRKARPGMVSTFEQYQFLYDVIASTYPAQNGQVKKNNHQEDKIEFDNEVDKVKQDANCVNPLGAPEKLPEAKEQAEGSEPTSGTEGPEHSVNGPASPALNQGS
Chain of human Phosphatase and Tensin Homolog (PTEN), PTEN (gene 5728) (P60484 whole entry, looked up): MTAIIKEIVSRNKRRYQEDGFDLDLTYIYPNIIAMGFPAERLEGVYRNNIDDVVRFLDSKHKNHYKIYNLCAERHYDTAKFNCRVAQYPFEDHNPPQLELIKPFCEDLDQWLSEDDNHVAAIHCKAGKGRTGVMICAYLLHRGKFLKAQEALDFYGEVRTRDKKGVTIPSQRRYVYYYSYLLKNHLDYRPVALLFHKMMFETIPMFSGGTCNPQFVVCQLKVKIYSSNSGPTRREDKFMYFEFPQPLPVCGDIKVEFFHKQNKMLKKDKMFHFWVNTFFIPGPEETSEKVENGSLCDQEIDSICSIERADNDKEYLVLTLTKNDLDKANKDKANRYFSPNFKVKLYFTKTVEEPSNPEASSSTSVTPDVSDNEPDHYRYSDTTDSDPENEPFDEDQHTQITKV

The first assay has as its target human Phosphatase and Tensin Homolog (PTEN), PTEN (gene 5728) (UniProt P60484). Briefly: NVS_ENZ_hPTEN: NovaScreen (NVS) Enzymatic Assay for human Phosphatase and Tensin Homolog (PTEN) (AID 2283203). A digest of the protocol:
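Cell-free recombinant human PTEN with fluorescent substrate; product separated by electrophoretic mobility shift and read by fluorescence 1 h after dosing. Primary screen in duplicate at 25 uM, actives followed in concentration series versus DMSO.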
With `CCOP(=S)(OCC)SCSc1ccc(Cl)cc1`, the outcome was inactive. The AC50 is the concentration giving half of the maximal activity seen. For `Cn1[nH]nnc1=S`, the AC50 was 1.08 µM (active).

Take `Clc1ccc(Oc2ccccc2)cc1`: the compound was called inactive. On the same count and under the same terms, then `Cc1ccc(C(=O)Cl)cc1`, with “inactive”.

The target of a further assay is human Protein Tyrosine Phosphatase Non-receptor Type 9 (PTPN9), PTPN9 (gene 5780) (UniProt P43378). Briefly: NVS_ENZ_hPTPN9: NovaScreen (NVS) Enzymatic Assay for human Protein Tyrosine Phosphatase Non-receptor Type 9 (PTPN9) (AID 2283209). In short, it runs like this: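 Sf9-expressed enzyme in a cell-free assay, fluorescence read 1.33 h after dosing with mobility-shift separation of substrate and product. Tested at 25 uM in duplicate, then up to 50 uM; signal loss versus DMSO.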
Chain of human Protein Tyrosine Phosphatase Non-receptor Type 9 (PTPN9), PTPN9 (gene 5780) (P43378 whole entry, looked up): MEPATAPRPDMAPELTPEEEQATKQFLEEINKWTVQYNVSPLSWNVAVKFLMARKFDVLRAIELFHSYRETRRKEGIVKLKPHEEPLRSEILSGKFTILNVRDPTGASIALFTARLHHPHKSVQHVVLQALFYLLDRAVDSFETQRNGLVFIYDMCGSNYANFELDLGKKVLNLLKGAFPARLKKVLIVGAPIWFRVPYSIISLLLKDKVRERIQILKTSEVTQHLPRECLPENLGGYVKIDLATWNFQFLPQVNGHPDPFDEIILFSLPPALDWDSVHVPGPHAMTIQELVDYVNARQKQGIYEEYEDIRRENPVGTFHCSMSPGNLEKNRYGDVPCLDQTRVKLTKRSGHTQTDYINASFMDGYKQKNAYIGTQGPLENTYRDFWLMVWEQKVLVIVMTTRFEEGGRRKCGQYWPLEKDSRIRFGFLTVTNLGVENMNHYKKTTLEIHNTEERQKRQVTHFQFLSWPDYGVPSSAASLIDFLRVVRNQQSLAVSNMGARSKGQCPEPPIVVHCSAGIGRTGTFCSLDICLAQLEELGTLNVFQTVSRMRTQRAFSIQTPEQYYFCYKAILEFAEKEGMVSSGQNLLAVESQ
As to `CN(C)C(=O)Cl`, the AC50 was 41.7 µM (active). Consider `CCC(C)(C)c1ccc(O)cc1`, for which the AC50 is 42.1 µM (active).

Consider `OCC1CO1` (stereo not given), for which the call was inactive.

The next assay addresses human Protein Tyrosine Phosphatase Non-receptor Type 6 (PTPN6), PTPN6 (gene 5777) (UniProt P29350). Kind of assay: NVS_ENZ_hPTPN6: NovaScreen (NVS) Enzymatic Assay for human Protein Tyrosine Phosphatase Non-receptor Type 6 (PTPN6) (AID 2283210). As to the method: NVS_ENZ_hPTPN6 is a biochemical, single-readout assay that uses extracted gene-proteins from SF9 in a cell-free assay. Measurements were taken 1.33 hours after chemical dosing in a 384-well plate.NVS_ENZ_hPTPN6 is one of one assay component(s) measured or calculated from the NVS_ENZ_hPTPN6 assay. It is designed to make measurements of enzyme activity, a form of enzyme reporter, as detected with fluorescence intensity signals by Fluorescence and electrophoretic mobility shift technology.Data from the assay component NVS_ENZ_hPTPN6 was analyzed into 1 assay endpoint. This assay endpoint, NVS_ENZ_hPTPN6, was analyzed in the positive analysis fitting direction relative to DMSO as the negative control and baseline of activity. Using a type of enzyme reporter, loss-of-signal activity can be used to understand changes in the enzymatic activity as they relate to the gene PTPN6. Furthermore, this assay endpoint can be referred to as a primary readout, because this assay has produced multiple assay endpoints where this one serves a enzymatic activity function. To generalize the intended target to other relatable targets, this assay endpoint is annotated to the phosphatase intended target family, where the subfamily is non-receptor tyrosine phosphatase.
Binding assays used specific radioligands (tritiated, iodinated) with non-radioactive competitive displacement ligands in agonist or antagonist protocols (as indicated) and various reference compounds and inhibitors to titrate specific binding to receptors and transporters. Most enzyme assays (CYPs, kinases, phosphatases, proteases, HDACs) used recombinant protein and specific substrates (fluorescence mostly, some colorimetric and radioactive) and inhibitors, followed by a biochemical separation of substrate and product. All assays for the biochemical HTS were initially run in duplicate at a single concentration (10 uM for CYP450 assays and 25 uM for all others). […] Each assay was run with positive and negative controls, and concurrent controls on every plate. The follow-up (secondary) screen tested active chemical-pairs in concentration series, as well as a few additional assays not tested in the primary screen, some selected negative inactives, and several cases re-run in the concentration series for confirmatory purposes.
For the compound `ClC(Cl)c1ccccc1`, the compound was classed as inactive.

For `CN(C)C(=O)Cl`, the compound was called inactive. Take `O=C(O)C1C(C(=O)O)C2(Cl)C(Cl)=C(Cl)C1(Cl)C2(Cl)Cl` (stereo not given): the result was inactive. Still for that read-out and setting: then `CCOS(=O)(=O)OCC`, with “inactive”; and `c1nc[nH]n1`, with “inactive”.

In the next assay the target is human Protein Tyrosine Phosphatase Receptor Type C (PTPRC), PTPRC (gene 5788) (UniProt P08575). Briefly: NVS_ENZ_hPTPRC: NovaScreen (NVS) Enzymatic Assay for human Protein Tyrosine Phosphatase Receptor Type C (PTPRC) (AID 2283212). In short, it runs like this:
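Yeast-extracted human PTPRC used in a cell-free colorimetric enzyme activity read-out, 1 h after dosing. Primary screen in duplicate at 25 uM; actives rerun in concentration-response up to 50 uM, DMSO as baseline.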
As for `CCCCN(CCCC)SN(C)C(=O)Oc1cccc2c1OC(C)(C)C2`, the AC50 was 7.97 µM (active).

Regarding `Cc1ccc(N)cc1N`, the AC50 was 32.2 µM (active). In the case of `O=P1(N(CCCl)CCCl)NCCCO1` (stereo not given), the result was inactive.

In the case of `Nc1ccc2ccccc2c1`, the AC50 was 12.3 µM (active). With `Cc1ccc(O)cc1C`, the outcome was inactive.

A further assay concerns the target human Sirtuin 1 (SIRT1), SIRT1 (gene 23411) (UniProt Q96EB6). Kind of assay: NVS_ENZ_hSIRT1: NovaScreen (NVS) Enzymatic Assay for human Sirtuin 1 (SIRT1) (AID 2283219). A digest of the protocol: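 Cell-free recombinant SIRT1 with a fluorescent substrate; substrate and product separated by electrophoretic mobility shift and read by fluorescence intensity, 1 h after dosing. Primary screen at 25 uM in duplicate; hits re-run in concentration-response up to 50 uM, relative to DMSO.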
Consider `O=P1(N(CCCl)CCCl)NCCCO1` (stereo not given), for which the compound was called inactive.

Regarding `Cc1ccc([N+](=O)[O-])cc1C`, the compound was called inactive. Regarding `CC(Cl)(Cl)C(=O)O`, the compound was classed as inactive.
